High-throughput results: PubChem, The Scripps Research Institute Molecular Screening Center
Hits are enriched below; roughly 4.5% of the tested compounds scored in any of these assays.
ssDAF12 agonist: S. stercoralis DAF-12 activation, primary screen; HEK293 ssDAF-12/GRIP1 lit1-tk-luc reporter, luminescence; % of 3 µM dafachronic acid response; activation, % at 6.8 µM; 370,000 tested, 1% active;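 active = activation above the mean over all tested compounds plus 3 SD, cut at about 0.9% in these data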;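 also: 0% = DMSO-only wells and 100% = 3 µM delta7-dafachronic acid wells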
hcDAF12 agonist: activates DAF-12 receptor from parasite H. contortus; HEK293 hcDAF-12 lit1-tk-luc reporter, luminescence; 0% DMSO, 100% Δ7-dafachronic acid; activation, % at 6.8 µM; 370,000 tested, 1.4% active; AID 652067;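 active = activation above the mean of all tested compounds plus 3 SD, cut at about 5.5% in these data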;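 also: 100% = response to 3 µM Δ7-dafachronic acid high control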
hgDAF12 agonist: agonists of H. glycines DAF-12 nuclear receptor | AID 687014 | 370,000 tested, 1.8% active | activation, % at 6.8 µM | HEK293 GAL4-hgDAF12 UAS-luciferase reporter, agonist luminescence; normalized to butyrate control;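 active = activation above a cutoff set at the mean of all screened compounds plus 3 SD, cut at about 10% in these data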;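 also: 0% = DMSO wells and 100% = sodium butyrate wells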
DAX1 inh-1: inhibits human nuclear receptor DAX1. AID 504766. inhibition, % at 6.75 µM. HEK293 Gal4-DAX1 luciferase reporter, luminescence. P51843. 340,000 tested, 0.99% active;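 active = inhibition above the mean over all tested compounds plus 3 SD, cut at about 4.2% in these data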;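 also: 0% = DAX1-transfected cells with DMSO and 100% = empty-vector control cells with DMSO; inhibition shows as a rise in luminescence from relieved DAX1 repression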
Target sequence (P51843 207-470 limits assumed): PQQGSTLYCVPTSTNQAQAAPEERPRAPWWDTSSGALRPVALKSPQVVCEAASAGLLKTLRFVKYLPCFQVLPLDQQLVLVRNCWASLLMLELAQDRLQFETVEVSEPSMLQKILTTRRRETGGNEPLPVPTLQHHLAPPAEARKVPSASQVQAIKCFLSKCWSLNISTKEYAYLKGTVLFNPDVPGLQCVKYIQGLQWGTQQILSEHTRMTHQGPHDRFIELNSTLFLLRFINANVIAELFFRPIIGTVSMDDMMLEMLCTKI
GAA850 FXN act: frataxin GAA850 promoter activation; HEK293 lucGAA850 FXN promoter luciferase reporter, 24 h; percent of 10 µM SAHA response; activation, % at 6 µM; 360,000 tested, 0.56% active; AID 540364;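 active = activation above the average of all compounds screened plus 3 SD, cutoff fixed separately per campaign, cut at about 7.5% in these data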;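 also: 0% = DMSO wells and 100% = 10 µM SAHA wells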
DAX1 inh-2: blocks DAX1 repression of SF-1 activated StAR promoter. HEK293T StAR-luciferase reporter, SF-1/DAX-1 repression relief. inhibition, % at 6.8 µM. 370,000 tested, 1.1% active;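 active = inhibition above the mean over all tested compounds plus 3 SD, cut at about 3.6% in these data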;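 also: 0% = DAX-1 cells with DMSO and 100% = cells lacking DAX-1 with DMSO; higher inhibition means more luminescence from relief of DAX-1 repression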
Numbers without * were called inactive.

`COc1ccc(-n2nnnc2SCC(=O)Nc2ccccc2N2CCOCC2)cc1OC` gave ssDAF12 agonist -1, hcDAF12 agonist 2, hgDAF12 agonist 0, DAX1 inh-1 4.3*, GAA850 FXN act -1 and DAX1 inh-2 0.
For CCCCCCCCN1C(=O)[C@@H](CC(=O)NCCCN2CCCC2=O)C[C@@]2(C(=O)OC)C1=C[C@H](C(C)C)O[C@@H]2C1CC1 the results were ssDAF12 agonist -1, hcDAF12 agonist 1, hgDAF12 agonist -2 and DAX1 inh-2 -1.
Screening O=C(COc1ccccc1F)N/N=C1\CCCc2ccccc21 returned ssDAF12 agonist 0, hcDAF12 agonist 5.8*, hgDAF12 agonist 10, DAX1 inh-1 1, GAA850 FXN act 5 and DAX1 inh-2 2.
Screening Cc1cc(O)cc(O[C@H]2OC(CO)[C@H](O)[C@@H](O)[C@H]2O)c1 (stereo partly specified) returned ssDAF12 agonist -1, hcDAF12 agonist 2, hgDAF12 agonist 2, DAX1 inh-1 0, GAA850 FXN act 0 and DAX1 inh-2 0.
`CCOC(=O)C(=O)N(CC)C1CCS(=O)(=O)C1` (stereo unspecified) gave ssDAF12 agonist 1.2*, hcDAF12 agonist 5, hgDAF12 agonist -1, DAX1 inh-1 0, GAA850 FXN act 0 and DAX1 inh-2 0.
CCCCN1C(=O)N2CCc3ccccc3C2CS1(=O)=O (stereo unspecified) was read as ssDAF12 agonist -1, hcDAF12 agonist 1, hgDAF12 agonist 3 and DAX1 inh-2 0.
CC(C)c1nc(N(C)S(C)(=O)=O)nc(-c2ccc(F)cc2)c1/C=C/[C@H](O)C[C@@H](O)CC(=O)O was read as ssDAF12 agonist 1, hcDAF12 agonist -1, hgDAF12 agonist -1 and DAX1 inh-2 1.
`Cc1cc(C)c(S(=O)(=O)Nc2ccccn2)c(C)c1` gave ssDAF12 agonist -2, hcDAF12 agonist -2, hgDAF12 agonist -1, DAX1 inh-1 4.3*, GAA850 FXN act 0 and DAX1 inh-2 0.
COc1cc(OC)c(C(=O)Nc2ccc3ccccc3c2)cc1OC was read as DAX1 inh-1 5.2* and GAA850 FXN act 1.
`CN(C)c1ccc(N2C(=NC(=O)CC3CCCCC3)SC3CS(=O)(=O)CC32)cc1` (stereo unspecified) gave ssDAF12 agonist -1, hcDAF12 agonist -1, hgDAF12 agonist 0, DAX1 inh-1 2, GAA850 FXN act 0 and DAX1 inh-2 -1.
`O=C(Nc1ccc(Cc2ccc(NC(=O)Nc3cccnc3)cc2)cc1)Nc1cccnc1` gave ssDAF12 agonist -1, hcDAF12 agonist 0, hgDAF12 agonist 4, DAX1 inh-1 0, GAA850 FXN act 0 and DAX1 inh-2 0.
Screening O=C(NCc1cccnc1)c1cccc(S(=O)(=O)NCc2ccccc2)c1 returned ssDAF12 agonist -1, hcDAF12 agonist 1, hgDAF12 agonist 2, DAX1 inh-1 -1, GAA850 FXN act 2 and DAX1 inh-2 0.
Screening O=S(=O)(c1ccc(F)cc1)N1CCN(CC2CC3C=CC2C3)CC1 (stereo unspecified) returned ssDAF12 agonist -1, hcDAF12 agonist 6.5*, hgDAF12 agonist 0, DAX1 inh-1 0, GAA850 FXN act 2 and DAX1 inh-2 0.
For FC(F)(F)Oc1ccc(Nc2nc3ccccc3o2)cc1 the results were ssDAF12 agonist 0, hcDAF12 agonist 5.7*, hgDAF12 agonist 9, DAX1 inh-1 3, GAA850 FXN act 4 and DAX1 inh-2 1.
Cc1ccccc1Cn1c(=O)n(-c2ccccc2)c(=O)c2ccc(C(=O)NCc3ccco3)cc21 was read as ssDAF12 agonist -1, hcDAF12 agonist 1, hgDAF12 agonist 1, DAX1 inh-1 4.6*, GAA850 FXN act 0 and DAX1 inh-2 0.
`Cc1ccc(C(=O)COC(=O)c2cc(=O)[nH]c3ccccc23)cc1` gave ssDAF12 agonist -1, hcDAF12 agonist 0, hgDAF12 agonist -4, DAX1 inh-1 1, GAA850 FXN act 3 and DAX1 inh-2 1.
Screening CCC/C=N/NC(=O)c1ccc(F)cc1 returned ssDAF12 agonist -1, hcDAF12 agonist -2, hgDAF12 agonist 6, DAX1 inh-1 0, GAA850 FXN act 4 and DAX1 inh-2 0.
Screening Cc1cc(C(=O)N/N=C/c2ccc([N+](=O)[O-])cc2)c(C)o1 returned ssDAF12 agonist -1, hcDAF12 agonist -1, hgDAF12 agonist 11*, DAX1 inh-1 1, GAA850 FXN act 2 and DAX1 inh-2 -1.
`Cc1ccccc1NC(=O)c1ccc2ccccc2c1` gave ssDAF12 agonist 0, hcDAF12 agonist 2, hgDAF12 agonist 6, DAX1 inh-1 5.0*, GAA850 FXN act 5 and DAX1 inh-2 1.
For Cc1cc(C)c2oc(C(=O)N(Cc3ccccc3)c3ccccn3)cc(=O)c2c1 the results were ssDAF12 agonist -1, hcDAF12 agonist -2, hgDAF12 agonist -3, DAX1 inh-1 6.3*, GAA850 FXN act -2 and DAX1 inh-2 0.
For C[n+]1ccc(/C=C/c2ccccc2O)c2ccccc21 the results were ssDAF12 agonist -2, hcDAF12 agonist 6.5*, hgDAF12 agonist -2, DAX1 inh-1 0, GAA850 FXN act -1 and DAX1 inh-2 0.
`COC(=O)C1=C(NC(C)=O)CCS1` gave ssDAF12 agonist -2, hcDAF12 agonist 0, hgDAF12 agonist -2, DAX1 inh-1 0, GAA850 FXN act 1 and DAX1 inh-2 0.
Screening COc1ccc(C(=O)NCCS(=O)(=O)N2CCCC2)cc1 returned ssDAF12 agonist 1, hcDAF12 agonist 6.1*, hgDAF12 agonist 6, DAX1 inh-1 0, GAA850 FXN act -1 and DAX1 inh-2 3.
For Clc1nc2ccccc2cc1-c1nnn(-c2ccccc2)n1 the results were ssDAF12 agonist 1, hcDAF12 agonist 6.4*, hgDAF12 agonist 10, DAX1 inh-1 1, GAA850 FXN act 5 and DAX1 inh-2 0.
C/C(=N\Nc1nc2ccccc2nc1C)c1ccccc1O was read as ssDAF12 agonist -1, hcDAF12 agonist -1, hgDAF12 agonist -1, DAX1 inh-1 1, GAA850 FXN act 3 and DAX1 inh-2 0.
For Cc1ccccc1-c1nnc2c3ccccc3c(C)nn12 the results were ssDAF12 agonist -1, hcDAF12 agonist -2, hgDAF12 agonist -1, DAX1 inh-1 0, GAA850 FXN act 2 and DAX1 inh-2 0.
Screening O=C(Nc1ccc2c(c1)OCO2)N1CCC(c2nc3ccc(Cl)cc3[nH]2)CC1 returned ssDAF12 agonist -1, hcDAF12 agonist -2, hgDAF12 agonist 0 and DAX1 inh-2 -1.
For O=C(NC1CCCCN(Cc2cccc(C(F)(F)F)c2)C1=O)c1ccc(COc2ccccc2)cc1 (stereo unspecified) the results were ssDAF12 agonist -3, hcDAF12 agonist -5, hgDAF12 agonist -4 and DAX1 inh-2 -5.
Screening COc1cc(C(=O)NC2CCN(C)CC2)ccc1Nc1ncc2c(n1)N(Cc1ccccc1)CCC(=O)N2C returned ssDAF12 agonist -1, hcDAF12 agonist 1, hgDAF12 agonist 1, DAX1 inh-1 7.8*, GAA850 FXN act -1 and DAX1 inh-2 1.
